Source: PubChem BioAssay AID1135 (Sanford-Burnham Center for Chemical Genomics, 2008)
The whole screen tested about 200,000 compounds, of which about 65 (0.03%) were called active.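 The calls were made as follows: active = over 50% inhibition of tissue-nonspecific alkaline phosphatase at 20 µM in the single-dose screen; inactive = the rest.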 The entries come from a sample that favours actives as a whole.

The molecules below were run against Alkaline phosphatase, tissue-nonspecific isozyme (Homo sapiens) (UniProt P05186) (assay: human TNAP enzyme inhibitors, primary screen, biochemical, luminescent, high phosphate acceptor level, uHTS (AID 1135;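 also: plate controls were DMSO wells for no effect and EDTA-quenched wells as full inhibition for full effect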)). Settings: purified TNAP, CDP-star luminescence, 1 M DEA; at 20 µM; active compounds read high.
Chain of Alkaline phosphatase, tissue-nonspecific isozyme (Homo sapiens) (P05186 whole entry, looked up): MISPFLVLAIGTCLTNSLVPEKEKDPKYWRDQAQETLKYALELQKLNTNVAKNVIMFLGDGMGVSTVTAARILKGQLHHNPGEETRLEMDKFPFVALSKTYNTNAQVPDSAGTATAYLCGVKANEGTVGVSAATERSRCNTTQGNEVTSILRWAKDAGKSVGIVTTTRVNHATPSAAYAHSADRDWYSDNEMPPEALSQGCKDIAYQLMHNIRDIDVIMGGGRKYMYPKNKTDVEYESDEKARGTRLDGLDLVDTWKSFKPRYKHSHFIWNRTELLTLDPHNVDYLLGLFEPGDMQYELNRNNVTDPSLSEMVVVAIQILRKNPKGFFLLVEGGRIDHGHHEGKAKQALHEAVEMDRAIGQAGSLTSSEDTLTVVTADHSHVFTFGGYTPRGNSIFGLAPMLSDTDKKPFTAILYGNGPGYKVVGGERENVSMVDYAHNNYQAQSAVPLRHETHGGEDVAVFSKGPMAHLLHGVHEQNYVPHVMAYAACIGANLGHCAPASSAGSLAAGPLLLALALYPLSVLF

Row | Structure (SMILES) | inhibition
1 | Cc1ccc(C)c(-n2nnnc2SCC(=O)c2c(N)n(C)c(=O)n(C)c2=O)c1 | -2.7% (inactive)
2 | S=C(Nc1ccc(Br)cc1Cl)NC1CCN(Cc2ccccc2)CC1 | -5.2% (inactive)
3 | O=C(O)c1ccccc1-c1ccccc1C(=O)NCc1cccnc1 | 3.5% (inactive)
4 | O=C(NCc1cccs1)C(=O)NCC1OCCCN1S(=O)(=O)c1ccc(F)cc1 (stereo not drawn) | 0.7% (inactive)
5 | CCCCC(CC)CNC(=O)CCCCn1c(=O)[nH]c2ccsc2c1=O (stereo not drawn) | -0.9% (inactive)
6 | O=C(/C=C/c1ccccc1Cl)Nc1ccc(S(=O)(=O)Nc2ncccn2)cc1 | -0.8% (inactive)
7 | Cc1ccc(OCC(=O)NC(C)c2ccccc2)c([N+](=O)[O-])n1 (stereo not drawn) | -1.6% (inactive)
8 | O=C(Nc1ccc(N2CCN(C(=O)c3cccs3)CC2)cc1)c1cccnc1Cl | -2.2% (inactive)
9 | CCN(CC)P(=O)(Nc1ccc(SC(F)F)cc1)c1ccc(N(C)C)cc1NC(=O)c1ccco1 (stereo not drawn) | -7.3% (inactive)
10 | CCNS(=O)(=O)c1ccc(NC(=O)c2cncc(Br)c2)cc1 | -1% (inactive)
11 | NNC(=O)COc1ccc(C2SCCS2)cc1 | -6.7% (inactive)
12 | CCOc1ccc(NC(=O)CSc2ncnc3c2sc2ccccc23)cc1 | -1.9% (inactive)
13 | Cc1ccc(C(=O)COC(=O)CCCC(=O)NC2CCCCC2)cc1[N+](=O)[O-] | -4.3% (inactive)
14 | CCCCN(C)CCNC(=O)CSCc1ccc(C)cc1 | -5.4% (inactive)
15 | CCOC(=O)c1[nH]ncc1CN1CCCC(C(=O)c2ccc(OC)cc2C)C1 (stereo not drawn) | -5.9% (inactive)
16 | COc1ccc(Cl)cc1NC(=O)[C@@H]1CCCN1C(=O)c1cccs1 | 1% (inactive)
17 | CCc1nnc(NC(=O)CCCSc2nc3ccccc3[nH]2)s1 | -4.4% (inactive)
18 | COc1cccc(C2CC(c3ccccc3)=NN2S(=O)(=O)c2ccccc2)c1OC (stereo not drawn) | -5.8% (inactive)
19 | CCN(CC)CCN(C(=O)c1ccc(N2C(=O)CCC2=O)cc1)c1nc2cc3c(cc2s1)OCO3 | -2.1% (inactive)
20 | COc1ccc(Cl)cc1N(CC(=O)N1CCCCC1)S(C)(=O)=O | -2.8% (inactive)
21 | COC(=O)c1nn(-c2cccc(Cl)c2)ccc1=O | -8.9% (inactive)
22 | Cc1nnc(SC(C(=O)Nc2cc(Cl)cc(Cl)c2)c2ccccc2)[nH]c1=O (stereo not drawn) | 2.4% (inactive)
23 | CCOC(=O)c1ccccc1N1C(=O)C2Sc3[nH]c(=O)sc3C(/C=C/c3ccccc3)C2C1=O (stereo not drawn) | 4.9% (inactive)
24 | Cn1cnnc1Sc1ccc(S(C)(=O)=O)cc1[N+](=O)[O-] | 3.1% (inactive)

Row | Structure (SMILES) | inhibition
25 | COc1ccc(NC(=O)CN(Cc2ccccc2)S(C)(=O)=O)cc1OC | -3.6% (inactive)
26 | Cc1c(NC(=S)Nc2ccccc2)c(=O)n(-c2ccccc2)n1C | 4.8% (inactive)
27 | C#CCCCc1nc2ccccc2c(=O)n1N | -3.7% (inactive)
28 | CN1CCN(C(=O)N2c3ccccc3CCc3ccccc32)CC1 | -5.7% (inactive)
29 | O=c1c(-c2ccccc2)coc2cc(O)ccc12 | -6.9% (inactive)
30 | CC1(C)CC(=O)CC2(C1)NCC(c1ccccc1Cl)c1c2[nH]c2ccccc12 (stereo not drawn) | -3.4% (inactive)
31 | O=C(CN1C(=O)/C(=C/c2ccccc2F)Sc2ccccc21)NCc1cccnc1 | -4.7% (inactive)
32 | COc1cccc(N(Cc2nnc3n2CCCCC3)C(=O)Nc2ccccc2F)c1 | -2.9% (inactive)
33 | CC(=O)c1c(C)[nH]c(C(=O)OCC(=O)Nc2sc3c(c2C#N)CCCC3)c1C | 50.6% (active)
34 | Cc1ccccc1Nc1nc(N)nc(CSc2nnc3ccccn23)n1 | -3.4% (inactive)
35 | Cc1ccc(NC(=O)CSCC(=O)NC2CCCCC2)cc1 | -0.6% (inactive)
36 | CCOC(=O)/C(=N\Nc1cc(Cl)ccc1Cl)N1CCN(C)CC1 | 3.4% (inactive)
37 | C/C(=N\NC(=S)NC(C)C)c1ccc(C(C)(C)C)cc1 | 0.4% (inactive)
38 | Cc1nc2ccccc2nc(C)c1=NOCc1ccc(Cl)cc1Cl | -3.2% (inactive)
39 | CC(=O)N/N=C/c1cc2c(cc1[N+](=O)[O-])OCO2 | 2.5% (inactive)
40 | Cc1ccc([N+](=O)[O-])c(OCCCNCC(C)O)c1 (stereo not drawn) | -0.7% (inactive)
41 | Cc1[nH]c2ccccc2c1C(=O)COC(=O)c1c(-c2ccccc2)noc1C | -2.1% (inactive)
42 | COCCn1c(SCC(=O)Nc2ccc3c(c2)CCC3)nc2ccccc2c1=O | -1.3% (inactive)
43 | NS(=O)(=O)c1ccc(NC(=O)/C=C/c2ccccc2Cl)cc1 | 6.2% (inactive)
44 | O=C(COc1ccccc1)Nc1ccc(N2CCN(C(=O)c3cccs3)CC2)cc1 | -2.1% (inactive)
45 | COc1ccc(C2CC(c3ccccc3)=NN2C(=O)c2ccc(Cl)c([N+](=O)[O-])c2)cc1 (stereo not drawn) | 0.4% (inactive)
46 | COc1cccc(CN(C)CC(=O)NCc2ccccc2Cl)c1OC | 1.3% (inactive)
47 | CCS(=O)(=O)C1=NSC2=NC(=O)/C(=C\c3cc(C)n(-c4cccc(OC)c4)c3C)C(=N)N21 | 1.7% (inactive)
48 | O=C(O)c1ccc(N/N=C/c2ccc3ncccc3c2)cc1 | 0.7% (inactive)

Row | Structure (SMILES) | inhibition
49 | COc1ccc(CCNC(=O)CSc2nc3[nH]ncc3c(=O)n2-c2cccc(C(F)(F)F)c2)cc1OC | 2.6% (inactive)
50 | COc1ccc(F)cc1C(=O)C1CCCN(C(=O)CCc2ccccn2)C1 (stereo not drawn) | 0.9% (inactive)
51 | O=C(Nc1ccccc1C(=O)N1CCOCC1)c1ccc(Cl)cc1 | -6.3% (inactive)
52 | CCCCC(CC(C)O)c1n[nH]c(=S)n1-c1ccccc1 (stereo not drawn) | 7.9% (inactive)
53 | CCc1ccc(CN2C(=O)c3ccccc3C2C(=O)NCC2CCCO2)cc1 (stereo not drawn) | 2.3% (inactive)
54 | CCCCNC(=O)C1CCC(CNS(=O)(=O)c2ccc(NC(C)=O)cc2)CC1 (stereo not drawn) | -2.5% (inactive)
55 | CC(=O)Nc1sc2c(c1C(c1cccc(F)c1)N1CCN(CCO)CC1)CCCC2 (stereo not drawn) | -3.5% (inactive)
56 | CCSc1ccccc1C(=O)Nc1ccc2c(c1)OCO2 | -5.5% (inactive)
57 | O=C(N/N=C/c1ccc([N+](=O)[O-])cc1)C(=O)N1CCCC1 | 1.8% (inactive)
58 | COCCn1c(=NC(=O)c2ccccc2[N+](=O)[O-])sc2cc(S(C)(=O)=O)ccc21 | 3.3% (inactive)
59 | O=c1oc(/C=C/c2ccccc2)nc2ccccc12 | 0% (inactive)
60 | COc1ccccc1Oc1ccc(N/C=C2/CCCC2=O)cc1 | -1.1% (inactive)
61 | O=C(/C=C/c1ccc(F)cc1)NC(=S)NNC(=O)c1cccnc1 | -2.2% (inactive)
62 | CCOc1ccc(C(=O)NC(=S)Nc2ccc(N3CCOCC3)c(Cl)c2)cc1[N+](=O)[O-] | 1.7% (inactive)
63 | CCC(C)NC(=O)c1nn(C)c(=O)c2ccccc12 (stereo not drawn) | -4.5% (inactive)
64 | COCCN(CCOC)S(=O)(=O)c1ccc(/C(O)=C(\C#N)c2nc3ccccc3[nH]2)cc1 | -5.5% (inactive)
65 | CCn1c(SCC(=O)N/N=C/C=C/c2ccccc2[N+](=O)[O-])nnc1-c1ccccc1 | 1.3% (inactive)
66 | Cc1cc(C(=O)COC(=O)CNC(=O)c2ccc(F)cc2)c(C)n1Cc1ccco1 | 1.3% (inactive)
67 | CC(C)OC(=O)Cn1nc(C(F)(F)F)c2c1CCCC2 | -1.6% (inactive)
68 | CN(C)S(=O)(=O)c1ccc(N2CCCC2=O)c([N+](=O)[O-])c1 | -2.1% (inactive)
69 | Cn1c(=N)n(CC(O)c2cccs2)c2ccccc21 (stereo not drawn) | -2% (inactive)
70 | COc1ccc(NC(=S)NCCN2CCC(C)CC2)cc1 | -0.4% (inactive)
71 | COc1ccc(NS(=O)(=O)c2cc(NC(=O)C3CCCCC3)ccc2N2CCOCC2)cc1 | 0.1% (inactive)
72 | O=C(/C(=C/c1cccc(Cl)c1)c1nc2ccccc2[nH]1)c1ccccc1 | -1.2% (inactive)

Row | Structure (SMILES) | inhibition
73 | OC(CN=c1sc2ccccc2n1CC(O)COc1ccccc1)COc1ccccc1 (stereo not drawn) | -2% (inactive)
74 | CCOC(=O)C1C(c2ccc(Cl)cc2)NC(=S)NC1(O)C(F)(F)F (stereo not drawn) | 4.4% (inactive)
75 | Cc1nc(CC(=O)NNS(=O)(=O)c2ccc(F)c(Cl)c2)cs1 | -6.6% (inactive)
76 | CC(=O)c1cnc(SCC(=O)O)nc1C | -1.6% (inactive)
77 | COc1cccc(OC)c1C(=O)OCC(=O)/C(C#N)=C(\C)N | 0.2% (inactive)
78 | COc1ccc(C/C(N)=N/OC(=O)c2ccco2)cc1OC | -4.3% (inactive)
79 | CCN1CCN(c2cc3nc(C)n(Cc4ccccc4)c(=O)c3cc2NC(=O)c2ccccc2F)CC1 | -2.8% (inactive)
80 | O=C(Nc1cccc(Cl)c1)c1cc([N+](=O)[O-])ccc1N1CCN(CCO)CC1 | 2.5% (inactive)
81 | CCNC(=O)CC1C(=O)N(c2ccc(F)cc2)C(=O)N1CCc1sccc1C (stereo not drawn) | 3.2% (inactive)
82 | O=C(Nc1cccnc1)c1cc2cc(Br)ccc2oc1=O | -1.6% (inactive)
83 | S=C(NCC1CCCO1)N1CCN(c2ccc(Cl)c(Cl)c2)CC1 (stereo not drawn) | -1.7% (inactive)
84 | COc1ccc(/C=C/C(=O)c2cc(Br)ccc(=O)c2O)cc1 | 12.7% (inactive)
85 | CN(CCOc1ccc(Br)cc1)CC(=O)Nc1cccc(S(=O)(=O)NC2=NCCC2)c1 | -4.6% (inactive)
86 | Cc1ccc(SCCC(=O)NC(C(C)C)C(C)C)cc1 | -0.8% (inactive)
87 | COc1ccc(OC)c(S(=O)(=O)NCCC(C)C)c1 | -7.1% (inactive)
88 | C/C(=N\NC(=O)c1ccc(NS(=O)(=O)c2cccs2)cc1)c1ccc2ccccc2c1 | -2.7% (inactive)
89 | COc1cc(C2OC(c3cc(OC)c(OC)c(OC)c3)C(C)C2C)cc(OC)c1OC (stereo not drawn) | -2.4% (inactive)
90 | Oc1c(Br)cccc1/C=N/Nc1c(F)c(F)c(F)c(F)c1F | 4.6% (inactive)
91 | CCOc1ccc(S(=O)(=O)Nc2ccncc2)c(C)c1C | -3.2% (inactive)
92 | S=C(NCCc1ccccc1)NCC1CCCO1 (stereo not drawn) | -0.7% (inactive)
93 | CC(C)c1nc2sc3c(c2c(=O)n1N)CC(C)(C)OC3 | -1.5% (inactive)
